Assay [1] in a line: Cell Viability - BJ (AID 421).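 Further: potency means the concentration at half of the fitted maximal effect; cells exposed to compound for 40 hours at 37 °C before readout.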 The following applies: BJ fibroblast viability, qHTS. The essentials: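 Luminescent ATP signal (CellTiter-Glo, 20 min at room temperature) served as the read-out of viable BJ cells after 40 hours of compound treatment. Responses were scaled between DMSO and 100 uM tamoxifen, and AC50 values were obtained by Hill modeling.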
A general note: In qHTS, concentration-response curves come from the screen itself.

A short description of assay [2]: Cell Viability - SH-SY5Y (AID 544; active means well fitted curve in the direction sought with a large enough effect; an effect the other way counts as inactive or inconclusive;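 further: 0% = DMSO alone and -100% = 100 µM tamoxifen; nearly all actives have a fitted effect of over 55% in size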). The following applies: SH-SY5Y neuroblastoma cell viability; viability change, negative = cytotoxic: at 92.2 µM (top of the series). In outline: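 Luminescent ATP read-out (CellTiter-Glo) measures loss of viable SH-SY5Y neuroblastoma cells after 40 hr compound exposure at 37 °C. AC50 values derive from standard Hill modelling of qHTS concentration-response data.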

Assay [3] is described as follows: Cell Viability - LYMP1-003 - Assay at 40 hr (AID 964; active means well fitted curve in the direction sought with a large enough effect; an effect the other way counts as inactive or inconclusive; further: on the % scale 0 is the no-effect control and ±100 the full control effect; nearly all actives have a fitted effect of over 60% in size). The essentials: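 Cells were seeded at 2500 per well and incubated 5 hr at 37 C. Compounds were added across a concentration series and left 40 hr at 37 C. CellTiter-Glo was added for 30 min at room temperature before luminescence reading.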
Assay [4] can be described thus: Cell Viability - LYMP2-009 (AID 968; active means well fitted curve in the direction sought with a large enough effect; an effect the other way counts as inactive or inconclusive;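 further: cells exposed to compound for 24 h at 37 °C; 0% = DMSO alone and the full-kill end = tetraoctylammonium bromide at 92 µM; nearly all actives have a fitted effect of over 55% in size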).
A short description of assay [5]: Cell Viability - LYMP2-017 (AID 972; active means well fitted curve in the direction sought with a large enough effect; an effect the other way counts as inactive or inconclusive;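 further: cells exposed to compound for 24 hours at 37 °C; on the % scale 0 is the no-effect control and ±100 the full control effect; nearly all actives have a fitted effect of over 55% in size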). In outline: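 2500 cells/well, 5 h 37 C; cpd 24 h 37 C in complete medium; CellTiter-Glo, 30 min RT; luminescence (ATP). AC50 via Hill fit, qHTS.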
The nature of assay [6]: qHTS Assay for Identification of Small Molecule Inducers of Hypoxia Response (AID 2120; active means well fitted curve in the direction sought with a large enough effect in the signal ratio, with a control signal flat, not every such curve was filed as active; the % refers to the signal ratio; further: 0% is about no effect). In outline: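 ME-180 HRE-bla cells plated in Opti-MEM/0.5% dialyzed FBS, rested 4-5 h, then dosed with compound titrations by pin tool. After 17 h at 37 degrees C, CCF4 dye loaded 2.5 h at RT; 460/530 nm ratio gave %Activity and AC50.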
For assay [7], the target named is Bile acid receptor (Homo sapiens) (UniProt Q96RI1). Put plainly: qHTS assay for small molecule antagonists of farnesoid X receptor signaling (AID 588526). Further: on the % scale 0 is the no-effect control and ±100 the full control effect. The essentials: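 Antagonist mode: titrated compounds tested against chenodeoxycholic acid stimulation (normalized to 50 uM CDCA and DMSO) in GeneBLAzer HEK293T cells for 16 h. Beta-lactamase read by CCF4 fluorescence; IC50 from Hill fits.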
Sequence of Bile acid receptor (Homo sapiens) (Q96RI1 whole entry, looked up): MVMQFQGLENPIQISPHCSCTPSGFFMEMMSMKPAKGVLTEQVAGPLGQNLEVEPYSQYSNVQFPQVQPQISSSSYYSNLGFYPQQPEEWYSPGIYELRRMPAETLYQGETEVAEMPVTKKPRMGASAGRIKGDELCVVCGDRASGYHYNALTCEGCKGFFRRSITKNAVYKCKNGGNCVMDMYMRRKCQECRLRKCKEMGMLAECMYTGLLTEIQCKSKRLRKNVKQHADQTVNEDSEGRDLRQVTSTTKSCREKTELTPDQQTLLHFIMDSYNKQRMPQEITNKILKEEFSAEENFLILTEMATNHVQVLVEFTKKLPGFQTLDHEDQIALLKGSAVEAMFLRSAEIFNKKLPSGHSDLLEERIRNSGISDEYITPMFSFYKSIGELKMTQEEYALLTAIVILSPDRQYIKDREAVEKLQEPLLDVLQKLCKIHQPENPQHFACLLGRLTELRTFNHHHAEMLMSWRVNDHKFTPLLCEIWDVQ

Assay [8] shares this target. As to the kind of experiment: qHTS assay for small molecule agonists of farnesoid X receptor signaling (AID 588527).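 Further: 0% = vehicle basal and 100% = reference agonist.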 To be noted: HEK293T FXR-UAS-bla, beta-lactamase ratio, 16 h; stronger effect = higher value. In outline:
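FXR-UAS-bla HEK293T, 10% dialyzed FBS; cpds up to 92 uM titration, 16 h 37 C; CCF4 dye 2 h RT; fluorescence. Normalized to chenodeoxycholic acid 100 uM (100%) and DMSO (0%); Hill fit gives EC50, efficacy.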

Assay [9] in a line: qHTS assay for small molecule antagonists of peroxisome proliferator-activated receptor delta signaling (AID 588535).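 Further: cells co-treated with a PPAR-delta agonist as stimulator during compound exposure.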 The following applies: HEK293T PPARd-UAS-bla, beta-lactamase FRET ratio, 18 h; 460 nm channel. The essentials: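 Antagonist-mode beta-lactamase reporter (GeneBLAzer PPAR-delta-UAS-bla) in HEK293T cells, 2% charcoal/dextran FBS, 4000 cells/well. Compound titrations, 18 h at 37 C; CCF4 ratio read, IC50 and efficacy from Hill fits.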

In assay [10] the target is Vitamin D3 receptor (Homo sapiens) (UniProt P11473). As to the kind of experiment: qHTS assay for small molecule antagonists of vitamin D receptor signaling (AID 588541).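 Further: receptor activated by calcitriol during compound treatment; on the % scale 0 is the no-effect control and ±100 the full control effect.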 In outline: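 VDR-UAS-bla HEK293T cells in 2% charcoal-stripped FBS were stimulated with 1-alpha,25-dihydroxyvitamin D3 (3 nM final) plus compound for 16 h at 37 C. The beta-lactamase CCF4 readout was normalized to 50 nM agonist and DMSO, and Hill fits gave IC50.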
Sequence of Vitamin D3 receptor (Homo sapiens) (P11473 whole entry, looked up): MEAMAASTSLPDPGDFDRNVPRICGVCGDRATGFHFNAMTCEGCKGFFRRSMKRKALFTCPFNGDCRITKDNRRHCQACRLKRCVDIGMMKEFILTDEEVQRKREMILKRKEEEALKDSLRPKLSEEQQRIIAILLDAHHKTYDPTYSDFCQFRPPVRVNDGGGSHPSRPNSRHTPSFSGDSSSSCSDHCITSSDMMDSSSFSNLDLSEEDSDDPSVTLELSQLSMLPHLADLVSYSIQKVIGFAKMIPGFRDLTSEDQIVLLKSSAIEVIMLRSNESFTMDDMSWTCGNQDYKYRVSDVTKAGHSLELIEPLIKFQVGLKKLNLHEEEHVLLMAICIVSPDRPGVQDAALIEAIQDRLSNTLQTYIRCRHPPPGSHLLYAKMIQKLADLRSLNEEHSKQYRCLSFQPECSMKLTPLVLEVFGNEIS

For assay [11] the target is unchanged. Put plainly: qHTS assay for small molecule agonists of vitamin D receptor signaling (AID 588543).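 Further: 0% = DMSO basal and 100% = reference agonist control.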 In outline:
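qHTS in agonist mode: compound titrations stimulate a VDR-driven β-lactamase reporter in HEK293T cells over 16 h at 37 °C. Response normalized to 50 nM 1α,25-dihydroxyvitamin D3 = 100%, DMSO = 0%; Hill fitting gives EC50 and maximal response.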

The target in assay [12] is Retinoic acid receptor RXR-alpha (Homo sapiens) (UniProt P19793). As to the kind of experiment: qHTS assay for small molecule antagonists of retinoid X receptor alpha signaling (AID 588546; active means well fitted inhibition curve with a large enough effect in the signal ratio, with a control signal flat, not every such curve was filed as active; the % refers to the signal ratio; further: on the % scale 0 is the no-effect control and ±100 the full control effect). To be noted: HEK293T RXRa-UAS-bla, beta-lactamase ratio, antagonist mode. In outline: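 Beta-lactamase reporter inhibition, read as CCF4 fluorescence ratio (ex 405, em 460/530 nm) after 2 h at RT. HEK293T UAS-bla cells, 2500/well, were stimulated with 9-cis-RA at 500 or 100 nM final alongside test compound for 18 h at 37 C.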
Sequence of Retinoic acid receptor RXR-alpha (Homo sapiens) (P19793 whole entry, looked up): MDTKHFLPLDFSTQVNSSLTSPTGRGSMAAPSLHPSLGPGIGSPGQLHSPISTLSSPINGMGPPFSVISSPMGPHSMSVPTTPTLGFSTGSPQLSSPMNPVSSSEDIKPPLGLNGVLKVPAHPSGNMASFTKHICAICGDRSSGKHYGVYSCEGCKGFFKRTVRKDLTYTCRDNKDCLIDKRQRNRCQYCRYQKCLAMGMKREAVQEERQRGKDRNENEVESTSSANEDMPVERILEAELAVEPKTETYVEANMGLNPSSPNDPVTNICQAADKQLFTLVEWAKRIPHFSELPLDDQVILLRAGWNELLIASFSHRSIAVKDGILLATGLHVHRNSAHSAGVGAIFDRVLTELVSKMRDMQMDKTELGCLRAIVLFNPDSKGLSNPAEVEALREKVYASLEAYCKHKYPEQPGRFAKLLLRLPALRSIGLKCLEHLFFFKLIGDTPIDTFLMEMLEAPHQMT

Assay [13] is described as follows: qHTS assay for small molecule agonists of the antioxidant response element (ARE) signaling pathway (AID 651741; active means well fitted activation curve with a large enough effect in the signal ratio; the % refers to the signal ratio; further: potency means the concentration at half of the fitted maximal effect; on activation: % of control where 0% means no effect). In outline: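 CellSensor ARE-bla HepG2 cells (2,000/well) carrying ARE-driven beta-lactamase, exposed 16 h at 37 C. LiveBLAzer B/G FRET substrate added for 2 h at room temperature; fluorescence intensity read.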
Assay [14] can be described thus: qHTS assay for small molecule activators of the nuclear factor-kappa B (NF-kB) signaling pathway (AID 651749; active means well fitted activation curve with a large enough effect in the signal ratio; the % refers to the signal ratio; further: % of control where 0% means no effect). The following applies: NF-kB-bla ME-180 cells, beta-lactamase FRET ratio, 16 h; activation: stronger effect = higher value. In outline: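 NF-kB-bla ME-180 cells carrying a beta-lactamase reporter under an NF-kB response element, 2,000 cells/well, exposed to compound for 16 hr at 37C; FRET-based beta-lactamase fluorescence read-out of pathway activation.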

Assay [15] is described as follows: qHTS assay for small molecule disruptors of the mitochondrial membrane potential - 5 hr assay (AID 651755). Further: on the % scale 0 is the no-effect control and ±100 the full control effect; nearly all actives have a fitted effect of over 40% in size. In outline: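 HepG2 cells (2,000/well), attached overnight, exposed to compound 5 hr at 37C, then Mito-MPS dye 30 min. Fluorescence read for monomers (490/535 nm) and aggregates (540/590 nm).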
Assay [16] in a line: qHTS assay for small molecule agonists of the antioxidant response element (ARE) signaling pathway measured by Nrf2-dependant transcriptional activity - cell viability counter screen (AID 720653; active means well fitted curve in the direction sought with a large enough effect in the repeat runs; an effect the other way counts as inactive or inconclusive; further: on the % scale 0 is the no-effect control and ±100 the full control effect). The following applies: ARE-bla HepG2 viability, CellTiter-Glo ATP luminescence, 16 h; stronger effect = lower value. The essentials:
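ARE-bla HepG2 cells treated with compounds for 16 h at 37C; this counter screen measures viability as intracellular ATP by CellTiter-Glo luminescence after 30 min at room temperature.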

Assay [17] is described as follows: KB-8-5-11 P-gp reporter qHTS against the NCATS DSHEA and TCM libraries (AID 1919977; active means well fitted curve in the direction sought with a large enough effect; an effect the other way counts as inactive or inconclusive; further: 0% is about no effect). In outline: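 Cells were seeded, allowed ~4 h to attach, dosed by pin tool (substance titrations), incubated ~72 h at 37C, then lysed with CellTiter-Glo for 30 min at room temperature before luminescence reading.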
The nature of assay [18]: qHTS assay for small molecule activators of the human pregnane X receptor (PXR) signaling pathway (AID 720659; call rule not given here; further: 0% is about no effect).
Assay [19] can be described thus: Cellular Toxicity (caspase-3) N2a (AID 665; active means well fitted curve in the direction sought with a large enough effect; an effect the other way counts as inactive or inconclusive;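 further: compound exposure lasted 16 h at 37 °C before readout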). The following applies: N2a cells, luminescence, normalized: DMSO 0%, 10 µM staurosporine 100%; at 92.2 µM (top of the series). In outline:
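N2a cells, 1500/well, 5 h settle at 37 °C; cpd 16 h, 37 °C; Caspase-Glo 3/7, 1 h RT; luminescence. Norm: DMSO = 0, 10 uM staurosporine = 100%. AC50, Hill fit.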

The target of assay [20] is Thyroid hormone receptor beta (Homo sapiens) (UniProt P10828). As to the kind of experiment: qHTS assay for small molecule agonists of thyroid hormone receptor beta signaling (AID 588545). In outline:
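Agonist-mode beta-lactamase reporter assay, HEK 293 cells, 2% charcoal/dextran FBS; cells plated 4 hrs, compound 18 hrs at 37 C, CCF4 2 hrs RT. Normalized to 10 nM T3 (100%) and DMSO (0%); Hill fit gives EC50, efficacy.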

Several values for one entry are separate records, joined by “and”; a condition that tells them apart may be missing. Equal values may be shown once. Records with an inconclusive call do not appear. Some structures have more than one record in an assay (separate samples or runs), and their calls can disagree. Activity calls are given as the source filed them. Unless noted, the call rests on the fitted dose curve. Where only a bound is given, the exact number is not on record here.

Sequence of Thyroid hormone receptor beta (Homo sapiens) (P10828 whole entry, looked up): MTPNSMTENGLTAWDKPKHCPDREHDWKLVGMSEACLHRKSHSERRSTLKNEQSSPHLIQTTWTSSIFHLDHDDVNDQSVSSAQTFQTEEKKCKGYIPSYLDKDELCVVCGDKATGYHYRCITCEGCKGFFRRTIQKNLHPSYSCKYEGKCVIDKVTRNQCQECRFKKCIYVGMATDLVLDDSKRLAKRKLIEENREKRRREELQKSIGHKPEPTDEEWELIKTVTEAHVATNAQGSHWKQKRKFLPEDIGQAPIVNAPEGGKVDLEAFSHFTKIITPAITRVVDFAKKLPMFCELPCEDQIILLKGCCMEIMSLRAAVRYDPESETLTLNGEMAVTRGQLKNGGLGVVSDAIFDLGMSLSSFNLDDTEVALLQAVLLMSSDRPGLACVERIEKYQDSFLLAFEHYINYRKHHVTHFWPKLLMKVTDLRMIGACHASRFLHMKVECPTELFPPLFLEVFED

`S=C=Nc1cccc2ccccc12`: the Potency in [1] is > 92 µM (inactive); in assay [13] it was 47.3 µM (active). The Potency result in [2], in assay [3], in assay [4], in [5] and in assay [15] was “inactive” in each case. Moreover, the call in assay [6], in [7], in assay [10] and in assay [11] was inactive. Also, the results for the activation in [8] and in assay [14] were -1.78% (inactive) and 2.04% (inactive), respectively. The max response was -3.26% in assay [9], 3.59% (inactive) in assay [12] and -2.47% (inactive) in assay [16].

For the molecule `CC1(C)CC[C@]2(C(=O)O)CC[C@]3(C)C(=CCC4[C@@]5(C)CC[C@@H](O)C(C)(C)C5CC[C@]43C)C2C1` (stereo not given in full), the Potency result in assay [17] was “inactive”.

As to `CCCCCCCCCCCC(=O)O`, the Potency entry in assay [17] was “inactive”.

For `C=CC(C)=O`, the Potency in assay [1] was > 92 µM (inactive). In addition, the Potency entry in [2], in assay [4], in [5], in assay [13] and in assay [15] was “inactive” each time. Besides, the result in assay [6], in assay [7] and in assay [18] was inactive. Besides, the results for the activation in assay [8] and in assay [14] were -1.53% (inactive) and 0.254% (inactive), respectively. Also, the results for the max response in assay [9] and in assay [16] were 6.99% and 0.624% (inactive), respectively.

For `c1ccc(-c2ccccc2)cc1`, the Potency in [1] is > 92 µM (inactive); in assay [13], “inactive and 54.5 µM (active)”. Besides, the Potency result in [2], in assay [3] and in [4] was “inactive” each time. For the same molecule, the caspase-3 activation in assay [19] is -1.9% (inactive). Besides, the result in [6] and in assay [7] was inactive. The activation in assay [8] was -2.99% (inactive) and -4% (inactive); in assay [14], 0.41% (inactive) and 0.224% (inactive). Further, the max response is -1.97% and 13.4% in assay [9]; -4.53% (inactive) and 7.05% (inactive) in assay [12]; -4.39% (inactive) and -5.27% (inactive) in assay [16].

Turning to `COc1ccc(C(=O)O)cc1`, in assay [17], the Potency result was “inactive”.

Turning to `O=C(Cl)C(Cl)(Cl)Cl`, the Potency result in [2], in assay [3], in [4] and in assay [13] was “inactive” in each case. Further, in assay [19], the caspase-3 activation is 0.525% (inactive). Moreover, the call in assay [6], in assay [7], in [10], in assay [11], in assay [20] and in assay [18] was inactive. Besides, the activation in assay [8] is -1.96% (inactive); in [14], -1.07% (inactive). Besides, in assay [9], the max response was determined as 6.34%.

In the case of `CC1=CCC2CC1C2(C)C` (stereo not given), the Potency entry in assay [17] was “inactive”.

For the molecule `CCCSC(=O)Cl`, the Potency result in assay [2], in [3], in [4], in assay [13] and in assay [15] was “inactive” in each case. The caspase-3 activation in [19] was -1.31% (inactive). Also, the result in assay [6], in assay [7], in assay [10], in assay [11], in [20] and in assay [18] was inactive. Also, the activation in [8] is 0.0371% (inactive); in [14] it was -0.498% (inactive). The max response in [12] was 25.6% (inactive).

The values above are taken from PubChem BioAssay (NCATS).
